Source: PubChem (National Center for Advancing Translational Sciences (NCATS))
SMN2 splice enh: increases expression of the SMN2 splice variant; HEK293 SMN2-luciferase splicing reporter, luminescence, 30-36 h; Potency, µM (highest dose often 46.1 µM), for inactives: top-dose activity change, positive = activation, actives largely listed as activators; 210,000 tested, 2.8% active; AID 1458; note: % of control where 0% means no effect; nearly all actives have a fitted effect of over 55% in size
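qHTS luciferase splicing reporter: luminescence rises when SMN2 exon 7 is included in transfected HEK293 cells. Compound exposure lasted 30-36 h at 37C, with 4.5 mM final sodium butyrate as control, followed by a ONE-Glo read.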
ELG1 genotoxic: inducers of genotoxicity in HEK293T ELG1-luciferase cells; HEK293T ELG1-luciferase reporter, luminescence, 16 h; Potency, µM (top dose mostly 46 µM), for the others: at the highest dose activity change, positive = activation, actives largely listed as activators; 330,000 tested, 1.3% active; AID 504466; note: % of control where 0% means no effect; nearly all actives have a fitted effect of over 60% in size
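16 hr compound incubation (37 °C, 5% CO2) of HEK293T cells carrying luciferase-tagged ELG1; luciferase then measured by ONE-Glo luminescence after 30 min at RT.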
Rab9 promoter act: activators of Rab9 promoter; AID 485297; Huh7 Rab9 promoter-luciferase reporter, luminescence, 24 h; Potency, µM (highest dose often 9.22 µM), for inactives: at the highest dose activation, negative = inhibition, hits mostly activators; 320,000 tested, 2.8% active; note: % of control where 0% means no effect; nearly all actives have a fitted effect of over 60% in size
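Rab9 promoter-driven luciferase in stably transfected Huh7 cells; 1500 cells/well rested 2 h, exposed to compound in DMSO for 24 h at 37 °C, 5% CO2. Luminescence read 10 min after adding luciferase reagent at ambient temperature.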
FLuc modulator: counter-screen for miR-21 project: firefly luciferase inhibitors or activators; purified FLuc, Km substrates, luminescence inhibition; Potency, µM (highest dose often 57.5 µM), for inactives: at the highest dose activity change, negative = inhibition, hits mostly inhibitors; 360,000 tested, 6.9% active;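 note: plate controls were vehicle for no effect and reference inhibitor for full effect; nearly all actives have a fitted effect of over 55% in size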
Target sequence (P08659 whole entry, looked up): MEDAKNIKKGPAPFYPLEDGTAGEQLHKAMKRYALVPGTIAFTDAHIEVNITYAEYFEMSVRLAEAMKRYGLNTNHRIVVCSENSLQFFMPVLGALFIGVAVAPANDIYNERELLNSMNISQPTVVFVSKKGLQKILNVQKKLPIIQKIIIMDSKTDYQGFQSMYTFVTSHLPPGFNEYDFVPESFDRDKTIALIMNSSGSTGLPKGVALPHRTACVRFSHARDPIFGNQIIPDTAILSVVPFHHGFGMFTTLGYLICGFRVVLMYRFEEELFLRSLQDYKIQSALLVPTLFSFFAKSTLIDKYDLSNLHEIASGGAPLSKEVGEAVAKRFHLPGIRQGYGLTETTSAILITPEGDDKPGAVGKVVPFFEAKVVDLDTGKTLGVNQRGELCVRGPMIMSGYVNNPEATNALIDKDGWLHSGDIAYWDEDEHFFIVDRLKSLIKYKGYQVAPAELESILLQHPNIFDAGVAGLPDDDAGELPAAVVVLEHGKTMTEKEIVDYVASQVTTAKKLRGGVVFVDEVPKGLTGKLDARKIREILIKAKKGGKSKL
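Purified P. pyralis luciferase (10nM final) with 10uM D-luciferin and 10uM ATP (Km levels) in 50mM Tris acetate pH 7.5, 10mM Mg acetate, 0.01% Tween-20, 0.05% BSA; qHTS 6-point titration, ~60 µM downward; luminescence read.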
NPC1 prom act: NPC1 promoter activation | Huh7 NPC1 promoter luciferase reporter, 24 h | Potency, µM (doses to about 9.22 µM), for inactives: top-dose activation, usual class: activators | 320,000 tested, 2.4% active; note: % of control where 0% means no effect; nearly all actives have a fitted effect of over 60% in size
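Stable NPC1-promoter luciferase Huh7 line; cpd (DMSO) 24 h, 37 °C, 5% CO2; Amplite luciferase reagent 10 min RT; luminescence readout. qHTS format.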
* = called active by the depositor; [ ] = another dose, or the depositor's remark. Most compounds without a hit are left out; they make up all but 7.5% or so of the library. Calls come from the whole dose curve; as a rule, active = well fitted curve in the direction sought with a large enough effect; inconclusive = small, poorly fitted or top-dose-only effect, or another doubt; inactive = no such curve, though single readings can be large; an effect the other way counts as inactive or inconclusive. Potency is the fitted concentration of half-maximal effect.

What do the screens show for `Clc1ccc(-c2cnc3ccccc3n2)cc1`?
SMN2 splice enh: 12.6µM*; ELG1 genotoxic: inconclusive; Rab9 promoter act: 3.98µM*; FLuc modulator: 4.78µM*; NPC1 prom act: 3.16µM*

What do the screens show for `CNC(=O)C(C)Sc1ccc(S(=O)(=O)N2CCOCC2)cn1` (stereo not drawn)?
ELG1 genotoxic: 2.6%; Rab9 promoter act: 2.5%; FLuc modulator: 6.4%; NPC1 prom act: -2.2%

Results for Cc1cccc(-c2nnc(SCc3ccccc3)o2)c1 ?
SMN2 splice enh: inconclusive; ELG1 genotoxic: inconclusive; Rab9 promoter act: inconclusive; FLuc modulator: 10.7µM*; NPC1 prom act: inconclusive

Results for CCCCn1c(=O)c2oc3ccccc3c2n(Cc2ccc(C)cc2)c1=O ?
FLuc modulator: 3.2%

What do the screens show for `O=C(Nc1ccc2c(c1)OCO2)Nc1ccccn1`?
ELG1 genotoxic: inconclusive; Rab9 promoter act: 0.891µM*; FLuc modulator: 12µM*; NPC1 prom act: 2.82µM*

Results for CCN(CC)S(=O)(=O)c1ccc(NC(=O)[C@H](CSCc2ccccc2)N2Cc3ccccc3C2=O)cc1 ?
SMN2 splice enh: 4.47µM*; FLuc modulator: 5.5%

How did N/C(=N\OC(=O)c1ccccc1)c1ccncc1 do in these assays?
SMN2 splice enh: 25.2%; ELG1 genotoxic: inconclusive; Rab9 promoter act: 2.82µM*; FLuc modulator: 19µM*; NPC1 prom act: inconclusive

Results for O=c1[nH]c2ccccc2nc1/C=C/c1ccc(Cl)cc1 ?
ELG1 genotoxic: 9.2µM*; Rab9 promoter act: 0.891µM*; FLuc modulator: inconclusive; NPC1 prom act: 3.16µM*

What do the screens show for `CCC(=O)c1ccc(OCC(=O)N2CCN(S(=O)(=O)c3ccc(Cl)s3)CC2)cc1`?
ELG1 genotoxic: -4.9%; Rab9 promoter act: -21.6%; FLuc modulator: -1.3%; NPC1 prom act: -3.0%

What do the screens show for `Fc1ccc(-c2cc(-c3ccccc3)c3c(n2)-c2cc(F)ccc2OC3)cc1`?
SMN2 splice enh: -5.3%; FLuc modulator: 2.3%

What do the screens show for `Nc1ccc(OCc2ccccc2)cc1`?
SMN2 splice enh: 12.6µM*; ELG1 genotoxic: 19.0%; Rab9 promoter act: inconclusive; FLuc modulator: inconclusive; NPC1 prom act: 28.3%

Results for NC(=O)CSc1nc2sc(-c3ccccc3)cc2c(=O)n1N ?
SMN2 splice enh: 8.6%; ELG1 genotoxic: 12.8%; Rab9 promoter act: 23.7%; FLuc modulator: inconclusive; NPC1 prom act: 15.1%

Results for Cc1ccc(-n2c(-c3ccc(Br)cc3)nc3c(cnn3-c3ccccc3)c2=O)cc1 ?
SMN2 splice enh: -5.7%; FLuc modulator: -5.5%

What do the screens show for `O=C1N/C(=N/N=C/c2ccc(F)cc2)SC1c1ccccc1` (stereo not drawn)?
ELG1 genotoxic: 9.3%; Rab9 promoter act: 15.3%; FLuc modulator: 15.1µM*; NPC1 prom act: 1.5%

Results for Fc1ccc(/C=N/c2c(-c3ccc(F)cc3)nc3n2CCS3)cc1 ?
SMN2 splice enh: 7.4%; ELG1 genotoxic: 2.0%; Rab9 promoter act: -7.2%; FLuc modulator: 1.4%; NPC1 prom act: -0.4%

Results for CCC(CC)N=C1NS(=O)(=O)c2cc([N+](=O)[O-])ccc21 ?
SMN2 splice enh: -5.8%; ELG1 genotoxic: -5.1%; Rab9 promoter act: 0.8%; FLuc modulator: 6.0%; NPC1 prom act: 0.7%

How did O=C(c1ccco1)N1CCc2ccccc21 do in these assays?
SMN2 splice enh: 73.4%; ELG1 genotoxic: inconclusive; Rab9 promoter act: inconclusive; FLuc modulator: inconclusive; NPC1 prom act: inconclusive

How did CCOc1ccc(CCNC(=O)CSc2nnnn2-c2ccccc2)cc1OCC do in these assays?
SMN2 splice enh: 5.4%; FLuc modulator: -7.3%

What do the screens show for `C=CCNC(=O)c1nn2cccnc2c1Cl`?
SMN2 splice enh: 24.5%; ELG1 genotoxic: 3.4%; Rab9 promoter act: 6.6%; FLuc modulator: -2.1%; NPC1 prom act: 5.5%

How did O=C(CC1CCCCC1)NCCOc1ccccc1 do in these assays?
SMN2 splice enh: 8.2%; ELG1 genotoxic: 6.4%; Rab9 promoter act: 1.1%; FLuc modulator: -10.9%; NPC1 prom act: 11.4%

Results for CCc1ccccc1OCC(=O)NC1CCCC1 ?
SMN2 splice enh: 26.6%; ELG1 genotoxic: 3.9%; Rab9 promoter act: -3.4%; FLuc modulator: -2.1%; NPC1 prom act: -1.0%

Results for CC(=O)Nc1cc(C(=O)OCC(=O)c2ccc(C)cc2)ccc1C ?
SMN2 splice enh: inconclusive; ELG1 genotoxic: inconclusive; Rab9 promoter act: 2.24µM*; FLuc modulator: 6.01µM*; NPC1 prom act: 3.98µM*

How did C/C(=N/Nc1nc(-c2ccc(Cl)cc2)cs1)c1cccs1 do in these assays?
SMN2 splice enh: inconclusive; ELG1 genotoxic: 16.6%; Rab9 promoter act: inconclusive; FLuc modulator: 15.1µM*; NPC1 prom act: 18.3%

Results for O=C(/C=C/Nc1cccc(O)c1)c1ccccc1 ?
SMN2 splice enh: inconclusive; ELG1 genotoxic: inconclusive; Rab9 promoter act: 23.3%; FLuc modulator: 0.169µM*; NPC1 prom act: inconclusive

Results for NC(=O)NC(=O)[C@H]1CCCC[C@@H]1C(=O)O ?
SMN2 splice enh: -14.8%[9.22 µM]

How did O=C(Oc1ccccc1C(=O)Nc1ccccc1)c1ccccc1Br do in these assays?
SMN2 splice enh: 23.1%; ELG1 genotoxic: inconclusive; Rab9 promoter act: 19.0%; FLuc modulator: 16.9µM*; NPC1 prom act: -4.1%

Results for O=C(O)CCSc1ncnc2nc[nH]c12 ?
SMN2 splice enh: -11.1%[9.22 µM]

What do the screens show for `Cc1ccn2c(Nc3ccccc3C)c(-c3ccncc3)nc2c1`?
SMN2 splice enh: 17.8µM*; ELG1 genotoxic: 1.7%; Rab9 promoter act: -9.8%; FLuc modulator: inconclusive; NPC1 prom act: -3.4%

What do the screens show for `Cc1cc(C)c2c(CC(=O)Nc3ccc(F)cc3)coc2c1`?
SMN2 splice enh: -34.8%; FLuc modulator: 2.6%

What do the screens show for `COc1ccc(NC(=O)c2ccc3c(=O)n(CC4CCCO4)c(=S)[nH]c3c2)c(OC)c1` (stereo not drawn)?
ELG1 genotoxic: -37.7%; Rab9 promoter act: 5.3%; FLuc modulator: -1.3%; NPC1 prom act: -1.3%

How did CN1/C(=C\C=N\O)C(C)(C)c2ccccc21 do in these assays?
SMN2 splice enh: -2.5%; ELG1 genotoxic: 2.0%; Rab9 promoter act: -1.1%; FLuc modulator: -0.1%; NPC1 prom act: 7.9%

What do the screens show for `Cc1ccc(-c2nc(NCc3ccco3)c3ccccc3n2)cc1`?
SMN2 splice enh: 15.2%; ELG1 genotoxic: -0.9%; Rab9 promoter act: -5.8%; FLuc modulator: inconclusive; NPC1 prom act: 0.2%

How did CC1CCCN(C(=O)COc2ccc3c(c2)OCO3)C1 (stereo not drawn) do in these assays?
ELG1 genotoxic: inconclusive; Rab9 promoter act: inconclusive; FLuc modulator: -17.6%; NPC1 prom act: inconclusive

How did O=C(/C=C/Nc1ccccc1F)c1ccc(Br)cc1 do in these assays?
SMN2 splice enh: 5.01µM*; ELG1 genotoxic: 1.03µM*; Rab9 promoter act: 0.794µM*; FLuc modulator: 0.477µM*; NPC1 prom act: 0.562µM*
